# Inconclusive results are not listed. A call without a number means that no potency is given here. Active and inactive are the calls of the source. Calls come from the whole dose curve.
# Molecular target: Nucleoprotein (Lymphocytic choriomeningitis virus (strain Armstrong)) (UniProt P09992)
# Experiment: qHTS for Inhibitors of the Functional Ribonucleoprotein Complex (vRNP) of Lymphocytic Choriomeningitis Arenaviruses (LCMV): LCMV Primary Screen - GLuc reporter signal (AID 1347086); note: nearly all actives have a fitted effect of over 70% in size
# Conditions: LCMV minigenome vRNP cell assay, Gaussia luciferase reporter; series mostly up to 57.5 µM
# Potency is the fitted concentration of half-maximal effect.
# Sequence of Nucleoprotein (Lymphocytic choriomeningitis virus (strain Armstrong)) (P09992 whole entry, looked up): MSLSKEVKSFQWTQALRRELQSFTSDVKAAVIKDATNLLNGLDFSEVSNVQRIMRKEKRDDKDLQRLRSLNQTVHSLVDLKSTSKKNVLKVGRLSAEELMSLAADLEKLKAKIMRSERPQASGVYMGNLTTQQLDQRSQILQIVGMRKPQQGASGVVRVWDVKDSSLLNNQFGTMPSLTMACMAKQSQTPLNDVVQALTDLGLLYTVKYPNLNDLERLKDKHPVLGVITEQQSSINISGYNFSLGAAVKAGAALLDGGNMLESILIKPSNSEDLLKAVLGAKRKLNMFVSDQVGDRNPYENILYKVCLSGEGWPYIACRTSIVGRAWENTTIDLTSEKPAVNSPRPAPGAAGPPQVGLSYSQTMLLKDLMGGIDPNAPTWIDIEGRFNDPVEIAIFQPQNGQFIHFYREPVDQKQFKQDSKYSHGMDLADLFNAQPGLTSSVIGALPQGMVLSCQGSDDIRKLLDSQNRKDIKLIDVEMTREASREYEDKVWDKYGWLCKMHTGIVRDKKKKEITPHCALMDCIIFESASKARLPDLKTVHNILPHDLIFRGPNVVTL
row,Structure (SMILES),Potency
1,N#Cc1ccc(COC[C@H]2O[C@@H](n3c(NCc4ccc(Cl)c(Cl)c4)nc4c(N)ncnc43)[C@@H](O)[C@@H]2O)cc1,inactive
2,COc1c(Cl)cc2c([nH]c3cnccc32)c1NC(=O)c1cccnc1C,inactive
3,NC(=O)c1c(OCc2c(F)cc(Br)cc2F)nsc1NC(=O)NCCCCN1CCCC1,inactive
4,O=C(c1cc(Cc2n[nH]c(=O)c3ccccc23)ccc1F)N1CCN(C(=O)C2CC2)CC1,inactive
5,O=S(=O)(N=Cc1c(O)ccc2ccccc12)c1cccs1,inactive
6,CNCc1ccc(-c2[nH]c3cc(F)cc4c3c2CCNC4=O)cc1,inactive
7,CC(C)(C)c1cc(NC(=O)Nc2ccc(-c3cn4c(n3)sc3cc(OCCN5CCOCC5)ccc34)cc2)no1,inactive
8,C=C[C@@H]1CN2CCC1C[C@H]2[C@H](O)c1ccnc2ccccc12 (some centres undefined),inactive
9,CS(=O)(=O)c1ccc(C(=O)Nc2ccc(Cl)c(-c3ccccn3)c2)c(Cl)c1,inactive
10,Cc1ccc(F)c(NC(=O)Nc2ccc(-c3cccc4[nH]nc(N)c34)cc2)c1,inactive
11,CNC(=O)c1cc(Oc2ccc(NC(=O)Nc3ccc(Cl)c(C(F)(F)F)c3)c(F)c2)ccn1,inactive
12,Cc1cccc(-c2[nH]ncc2-c2ccc3ncccc3n2)n1,inactive
13,CN1C(=O)c2ccccc2C1=O,inactive
14,COCCNCCCn1c(C(=O)CF)c(-c2ccc(C)cc2)c2c(N)ncnc21,inactive
15,Fc1cc(-c2cccc3ncc(-c4cnn(C5CCNCC5)c4)nc23)cc(F)c1CN1CCOCC1,inactive
16,CCOc1ccn(-c2ccc(F)cc2)c(=O)c1C(=O)Nc1ccc(Oc2ccnc(N)c2Cl)c(F)c1,inactive
17,CCN(CC)c1ccc(C(=C2C=CC(=[N+](CC)CC)C=C2)c2cc(S(=O)(=O)O)ccc2S(=O)(=O)[O-])cc1,inactive
18,CN1CCN(CCOc2cc(OC3CCOCC3)c3c(Nc4c(Cl)ccc5c4OCO5)ncnc3c2)CC1,inactive
19,O=c1cc(N2CCOCC2)oc2c(-c3cccc4c3sc3ccccc34)cccc12,inactive
20,CNc1nccc(-c2cccnc2Oc2cc(C(=O)Nc3cccc(C(F)(F)F)c3)ccc2C)n1,inactive
21,COc1cc2c(cc1OC)[C@@H]1C(=O)c3ccc4c(c3O[C@@H]1CO2)C=CC(C)(C)O4,243 nM (active)
22,Cn1c(NCCN(CCO)CCCc2ccc([N+](=O)[O-])cc2)cc(=O)n(C)c1=O,inactive
23,CC(C)Oc1cc(Nc2nc(N[C@@H](C)c3ccc(F)cn3)ncc2Cl)[nH]n1,inactive
24,CC(=O)Nc1sc2c(c1-c1nc3ccccc3s1)CNC2,2.7 nM (active)
25,CC(C)(N)C(=O)N[C@H](COCc1ccccc1)C(=O)N1CCC2(CC1)CN(S(C)(=O)=O)c1ccccc12,inactive
26,CC(C)OC(=O)C1=CN(C(=O)c2ccc(F)c(F)c2)CC(C)(C)c2c1[nH]c1ccccc21,inactive
27,Cc1cnc(Nc2ccc(OCCN3CCCC3)cc2)nc1Nc1cccc(S(=O)(=O)NC(C)(C)C)c1,inactive
28,O=c1[nH]nc(Sc2ncc([N+](=O)[O-])s2)n1-c1ccc2c(c1)OCCO2,inactive
29,N#Cc1ccc(NC(=O)Nc2ccccc2Br)c2n[nH]nc12,inactive

# Source: PubChem BioAssay (NCATS)
